Source: PMC5700166

These sequences were tested against T1, GST-Nv-NF-kB (Ser allele) (Nematostella vectensis, UniProt A7UNT2 2-411) (assay: protein-binding microarray (PBM); PBM: ~300 nM protein, 6 mM HEPES pH 7.8, 80 mM KCl, 0.5 mM EDTA, 0.5 mM EGTA, 6% glycerol, 35 ng/ul poly-dIdC, 1% milk, 1 h, room temperature; Ap Aiptasia and Nv Nematostella (sea anemones) / Co Capsaspora / Aq Amphimedon (sponge) / Dm Drosophila / Hu human; RHD is the Rel homology domain; high values mean tight binding). Details: dsDNA, one strand shown.
T1 sequence: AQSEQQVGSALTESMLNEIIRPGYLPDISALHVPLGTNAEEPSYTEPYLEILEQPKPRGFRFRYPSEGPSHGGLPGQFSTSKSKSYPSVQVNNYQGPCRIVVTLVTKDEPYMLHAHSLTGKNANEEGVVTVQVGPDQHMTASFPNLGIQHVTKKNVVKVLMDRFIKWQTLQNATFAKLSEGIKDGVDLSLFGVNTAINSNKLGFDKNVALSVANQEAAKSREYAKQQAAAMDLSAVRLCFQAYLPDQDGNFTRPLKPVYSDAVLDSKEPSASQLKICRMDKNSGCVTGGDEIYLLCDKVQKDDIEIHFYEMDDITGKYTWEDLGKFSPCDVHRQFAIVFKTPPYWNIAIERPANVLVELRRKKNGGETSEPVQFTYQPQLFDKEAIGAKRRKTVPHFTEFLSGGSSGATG

In order of rising binding signal:
1. CCGATTAACATCAGGACAGCCCCTGATGTTAATCGGGTCTTGATTCGCTTGACGCTGCTG  2.05 z-score
2. CCGATTAACATCAAAAATCCCAATGATGTTAATCGGGTCTTGATTCGCTTGACGCTGCTG  2.4 z-score
3. CCGATTAACATCAGGACCTCCCCTGATGTTAATCGGGTCTTGATTCGCTTGACGCTGCTG  2.85 z-score
4. CCGATTAACATCAAAAAGACCCCTGATGTTAATCGGGTCTTGATTCGCTTGACGCTGCTG  3.31 z-score
5. CCGATTAACATCAGCTAATTCCCTGATGTTAATCGGGTCTTGATTCGCTTGACGCTGCTG  3.36 z-score
6. CCGATTAACATCAGGGAAAGCACTGATGTTAATCGGGTCTTGATTCGCTTGACGCTGCTG  3.86 z-score
7. CCGATTAACATCAAGTCCCCCCATGATGTTAATCGGGTCTTGATTCGCTTGACGCTGCTG  3.94 z-score
8. CCGATTAACATCACACTACCCCCTGATGTTAATCGGGTCTTGATTCGCTTGACGCTGCTG  4.06 z-score
9. CCGATTAACATCAGGGAATGCCCTGATGTTAATCGGGTCTTGATTCGCTTGACGCTGCTG  4.19 z-score
10. CCGATTAACATCACCAACCCCCCTGATGTTAATCGGGTCTTGATTCGCTTGACGCTGCTG  4.4 z-score
11. CCGATTAACATCAATCACCCCCCTGATGTTAATCGGGTCTTGATTCGCTTGACGCTGCTG  4.76 z-score
12. CCGATTAACATCAAGGGGGTACTTGATGTTAATCGGGTCTTGATTCGCTTGACGCTGCTG  4.77 z-score
13. CCGATTAACATCAGGGAATCTTATGATGTTAATCGGGTCTTGATTCGCTTGACGCTGCTG  4.86 z-score
14. CCGATTAACATCAGACTTTTCCCTGATGTTAATCGGGTCTTGATTCGCTTGACGCTGCTG  5.24 z-score
15. CCGATTAACATCAGGGGGATAAATGATGTTAATCGGGTCTTGATTCGCTTGACGCTGCTG  5.46 z-score
16. CCGATTAACATCAAAGTCTCCCCTGATGTTAATCGGGTCTTGATTCGCTTGACGCTGCTG  5.65 z-score
17. CCGATTAACATCACAAGTTTCCCTGATGTTAATCGGGTCTTGATTCGCTTGACGCTGCTG  5.84 z-score
18. CCGATTAACATCACGGAACCCCCTGATGTTAATCGGGTCTTGATTCGCTTGACGCTGCTG  6.13 z-score
19. CCGATTAACATCAGGGGAGTACCTGATGTTAATCGGGTCTTGATTCGCTTGACGCTGCTG  6.46 z-score
20. CCGATTAACATCAAAGCATCCCCTGATGTTAATCGGGTCTTGATTCGCTTGACGCTGCTG  6.87 z-score
21. CCGATTAACATCAGAAGATCCCCTGATGTTAATCGGGTCTTGATTCGCTTGACGCTGCTG  6.96 z-score
22. CCGATTAACATCAATTCCCCCCATGATGTTAATCGGGTCTTGATTCGCTTGACGCTGCTG  6.97 z-score
23. CCGATTAACATCAAATAAGTCCCTGATGTTAATCGGGTCTTGATTCGCTTGACGCTGCTG  7 z-score
24. CCGATTAACATCAGGGGATGTTATGATGTTAATCGGGTCTTGATTCGCTTGACGCTGCTG  7.06 z-score
25. CCGATTAACATCAAAAGTCCCCGTGATGTTAATCGGGTCTTGATTCGCTTGACGCTGCTG  7.85 z-score
26. CCGATTAACATCAGGGGATTCACTGATGTTAATCGGGTCTTGATTCGCTTGACGCTGCTG  7.91 z-score
27. CCGATTAACATCAAAATACCCCCTGATGTTAATCGGGTCTTGATTCGCTTGACGCTGCTG  8.62 z-score
28. CCGATTAACATCAAAAAATACCCTGATGTTAATCGGGTCTTGATTCGCTTGACGCTGCTG  8.7 z-score
29. CCGATTAACATCACACATTCCCCTGATGTTAATCGGGTCTTGATTCGCTTGACGCTGCTG  8.75 z-score
30. CCGATTAACATCAATCTTTCCCCTGATGTTAATCGGGTCTTGATTCGCTTGACGCTGCTG  8.93 z-score
31. CCGATTAACATCAAAAGTCCCCTTGATGTTAATCGGGTCTTGATTCGCTTGACGCTGCTG  8.99 z-score
32. CCGATTAACATCACATATTCCCCTGATGTTAATCGGGTCTTGATTCGCTTGACGCTGCTG  9.04 z-score
33. CCGATTAACATCAAAAGATCCCCTGATGTTAATCGGGTCTTGATTCGCTTGACGCTGCTG  9.3 z-score
34. CCGATTAACATCAGGGGAATCCATGATGTTAATCGGGTCTTGATTCGCTTGACGCTGCTG  9.54 z-score
35. CCGATTAACATCAGGGGGAAACCTGATGTTAATCGGGTCTTGATTCGCTTGACGCTGCTG  9.71 z-score
36. CCGATTAACATCAAGGATTCCCCTGATGTTAATCGGGTCTTGATTCGCTTGACGCTGCTG  10 z-score
37. CCGATTAACATCAAGAATCCCCTTGATGTTAATCGGGTCTTGATTCGCTTGACGCTGCTG  10.9 z-score
38. CCGATTAACATCAAATTCCCCCTTGATGTTAATCGGGTCTTGATTCGCTTGACGCTGCTG  11 z-score
39. CCGATTAACATCAAATATTCCCCTGATGTTAATCGGGTCTTGATTCGCTTGACGCTGCTG  11 z-score
40. CCGATTAACATCAGAATTCCCCCTGATGTTAATCGGGTCTTGATTCGCTTGACGCTGCTG  11.7 z-score
